Here are results for 5 molecules from PubChem BioAssay (NCI).

A short description of this test: NCI Yeast Anticancer Drug Screen. Data for the bub3 strain (AID 167). As to conditions: S. cerevisiae bub3 mutant strain, hits give high values. The method, then:
Growth inhibition of yeast strains with defined genetic alterations is measured as a screen for potential anti-cancer activity. Selected strains with alterations in DNA damage repair or cell cycle control were exposed to compounds and growth inhibition was measured relative to vehicle treated controls. The strain used in this assay is bub3

Where [1] appears, read: at 5.0 µM (retest, dose inferred, filed as 0.5).
Where [2] appears, read: at 50.0 µM (retest, dose inferred, filed as 5.0).

Compounds without any hit were thinned out: in the full panel of roughly 79,000, 15% have a hit. A number with no mark means an inactive call. Active and inactive are the calls of the source. Cut-off read from the data, not from the text of the source: active = growth inhibition above about 70%; inactive = the rest.

In the case of `O=C1c2cccc3cccc(c23)C(=O)N1CCNCCN1C(=O)c2cccc3cccc(c23)C1=O`, the growth inhibition (at 1.2 µM) is 0%; the growth inhibition (at 3.7 µM) was 1%; the growth inhibition under setting [1] is 2%; the growth inhibition (at 11.0 µM) was -2%; the growth inhibition (at 33.0 µM) was -4%; the growth inhibition under setting [2] is 1%. The growth inhibition (at 50.0 µM) was 0.65% and the growth inhibition (at 100.0 µM) is -3%.
Regarding `CN(C)CCCn1c2c3ccccc3ccc2c2oc(=O)c3ccccc3c21`, the growth inhibition (at 1.2 µM) is 20%; the growth inhibition (at 3.7 µM) was 11%; the growth inhibition under setting [1] was 12%; the growth inhibition (at 11.0 µM) was 23%; the growth inhibition (at 33.0 µM) was 87% (active); the growth inhibition under setting [2] was 98% (active). Also, the growth inhibition runs as follows: (at 50.0 µM) 99.2% (active); (at 100.0 µM) 98% (active).
As for `CS(=O)(=O)O.[Ag]`, the growth inhibition reads like this: (at 1.2 µM) 80% (active); (at 3.7 µM) 98% (active); under setting [1], 4%; (at 11.0 µM) 99% (active); (at 33.0 µM) 96% (active); under setting [2], 98% (active). Further, the growth inhibition is, setting by setting: (at 50.0 µM) 92% (active); (at 100.0 µM) 97% (active).
For `O=[N+]([O-])c1cccc2nc3ccccc3c(NCCCN3CCCCC3)c12`, the growth inhibition runs as follows: (at 1.2 µM) -14%; (at 3.7 µM) 21%; under setting [1], 22%; (at 11.0 µM) 90% (active); (at 33.0 µM) 97% (active); under setting [2], 98% (active). In addition, the growth inhibition (at 50.0 µM) was 96.8% (active) and the growth inhibition (at 100.0 µM) is 98% (active).
Regarding `O=Cc1ccccc1C=O`, the growth inhibition is, setting by setting: (at 1.2 µM) 6%; (at 3.7 µM) 17%; under setting [1], -32%; (at 11.0 µM) 14%; (at 33.0 µM) 23%; under setting [2], 76% (active). Moreover, the growth inhibition is 24.4% (at 50.0 µM) and 81% (active) (at 100.0 µM).
